target: ZNF721 DBD1 (Homo sapiens, UniProt Q8TF20-2 29-461); experiment: HT-SELEX; 20 mM HEPES pH 7, 140 mM KCl, 5 mM NaCl, 1 mM K2HPO4, 2 mM MgSO4, 100 uM EGTA, ZnSO4, 0.1% Tween20; room temperature, 1 h; high values mean tight binding; details: protein: ivt; tags: eGFP (N-terminal); dsDNA, one strand shown
Method in brief: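 In HEPES/KCl low-stringency buffer with Tween20, a bead-immobilised tagged transcription factor (full-length or DNA-binding-domain fragment, from HEK293 lysate or cell-free extract) was incubated with a randomized 40-base DNA library for 1 h at room temperature. DNA retained after washing was heat-eluted, amplified by PCR over successive cycles and Illumina-sequenced, giving ~3 million 60 bp reads per sample. The reported binding signal, a relative k-mer count in those selected reads, rises with tighter binding.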

Sequence of ZNF721 DBD1 (Q8TF20 17-449): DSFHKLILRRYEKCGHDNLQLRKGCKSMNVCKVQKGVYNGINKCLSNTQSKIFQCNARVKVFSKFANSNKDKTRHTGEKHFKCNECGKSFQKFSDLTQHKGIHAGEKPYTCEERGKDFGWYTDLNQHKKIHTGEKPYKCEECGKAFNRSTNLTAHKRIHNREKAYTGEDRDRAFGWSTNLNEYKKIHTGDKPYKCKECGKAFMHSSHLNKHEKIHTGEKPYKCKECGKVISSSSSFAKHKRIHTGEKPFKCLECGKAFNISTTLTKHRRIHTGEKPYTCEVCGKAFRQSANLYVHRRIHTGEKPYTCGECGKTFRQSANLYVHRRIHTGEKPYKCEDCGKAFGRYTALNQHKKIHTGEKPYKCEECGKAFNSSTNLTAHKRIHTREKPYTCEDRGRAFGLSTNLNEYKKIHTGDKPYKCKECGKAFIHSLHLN

Q: CCCCCCACCG was tested. Which binding signal did it give?
A: 0.00605 relative 10-mer count

Q: AAAAAAGCAT was tested. Which binding signal did it give?
A: 0.0588 relative 10-mer count

Q: CTCCCCACCA was tested. Which binding signal did it give?
A: 0.00596 relative 10-mer count

Q: Which binding signal does the source give for GCGTACCCTA here?
A: 0.0263 relative 10-mer count

Q: Which binding signal does the source give for CCTCCTCCCC here?
A: 0.00881 relative 10-mer count

Q: How did the binding signal turn out when GTGGGGTGGA was run?
A: 0.00573 relative 10-mer count

Q: Which binding signal does the source give for CCCCCCTCCA here?
A: 0.0055 relative 10-mer count

Q: ACAAAAAAAC was tested. Which binding signal did it give?
A: 0.00188 relative 10-mer count

Q: For CCCCACCCAA, which binding signal is on record?
A: 0.00431 relative 10-mer count

Q: For CAACAAAACA, which binding signal is on record?
A: 0.00174 relative 10-mer count

Q: Which binding signal does the source give for CCGCCGCCCC here?
A: 0.00546 relative 10-mer count

Q: For AAAAAAGCGC, which binding signal is on record?
A: 0.0212 relative 10-mer count

Q: For CCAAAAAAAA, which binding signal is on record?
A: 0.0171 relative 10-mer count

Q: With CTCCCCTCCC as the sequence, how does the binding signal read?
A: 0.00693 relative 10-mer count

Q: ACCCTCCCAC was tested. Which binding signal did it give?
A: 0.00734 relative 10-mer count

Q: CCCCCGCGCC was tested. Which binding signal did it give?
A: 0.00381 relative 10-mer count

Q: With AAAGCTATCC as the sequence, how does the binding signal read?
A: 0.0786 relative 10-mer count

Q: How did the binding signal turn out when CCACCACCGC was run?
A: 0.00482 relative 10-mer count

Q: How did the binding signal turn out when CCCGCCCCCA was run?
A: 0.00706 relative 10-mer count

Q: For AAAGCAGTAC, which binding signal is on record?
A: 0.0228 relative 10-mer count

Q: For AGCGTTTCCA, which binding signal is on record?
A: 0.00252 relative 10-mer count

Q: For CATCCCCACC, which binding signal is on record?
A: 0.0072 relative 10-mer count

Q: Which binding signal does the source give for AGGGGGGAGG here?
A: 0.00789 relative 10-mer count

Q: For AAAAAAGCGG, which binding signal is on record?
A: 0.0255 relative 10-mer count

Q: How did the binding signal turn out when ACAAAAAAAG was run?
A: 0.0121 relative 10-mer count

Q: How did the binding signal turn out when CGCCACCCAC was run?
A: 0.0056 relative 10-mer count

Q: Which binding signal does the source give for AAAAAAAAGC here?
A: 0.113 relative 10-mer count

Q: With AGCGTATCCT as the sequence, how does the binding signal read?
A: 0.0287 relative 10-mer count

Q: Which binding signal does the source give for CTCCCACCCC here?
A: 0.0128 relative 10-mer count

Q: CCCCGTCCCC was tested. Which binding signal did it give?
A: 0.00789 relative 10-mer count

Q: CCACCGCCCC was tested. Which binding signal did it give?
A: 0.0117 relative 10-mer count

Q: How did the binding signal turn out when CCCATCCCCA was run?
A: 0.00472 relative 10-mer count

Q: Which binding signal does the source give for CCCGCCCCAC here?
A: 0.00784 relative 10-mer count

Q: Which binding signal does the source give for GGGAGGGGGA here?
A: 0.00752 relative 10-mer count

Q: With CCGACCCACC as the sequence, how does the binding signal read?
A: 0.00367 relative 10-mer count

Q: For CCCCACCCCC, which binding signal is on record?
A: 0.0179 relative 10-mer count

Q: How did the binding signal turn out when GCTTCATACA was run?
A: 0.318 relative 10-mer count

Q: How did the binding signal turn out when CCGCCCACCC was run?
A: 0.0089 relative 10-mer count

Q: For GCCACCCCCC, which binding signal is on record?
A: 0.00546 relative 10-mer count

Q: Which binding signal does the source give for CCCACACCCA here?
A: 0.00468 relative 10-mer count

From PMC13541613, “GHT-SELEX demonstrates unexpectedly high intrinsic sequence specificity and complex DNA binding of many human transcription factors”
